The text below walks through data of PubChem BioAssay (NCI).

What all share (test): NCI-60 one-dose screen, 48 h (100 = growth as untreated, 0 = no growth, -100 = all killed)
One experiment concerns BT-549 breast. The following applies: 10 µM unless noted.
The next experiment has as its system MDA-MB-435 melanoma. As to conditions: 10 µM unless noted.
For a further experiment, the system named is SW-620 colon. The following applies: 10 µM unless noted.
Another experiment has as its system MCF7 breast. As to conditions: 10 µM.
The test system of another experiment is HCT-116 colon. As to conditions: 10 µM unless noted.
Another experiment relates to KM12 colon. As to conditions: 10 µM unless noted.
The next experiment concerns HCC-2998 colon. The following applies: 10 µM unless noted.

The structures appear in SMILES notation. About 83,000 compounds went through this panel and 20% of them were active in at least one assay; those are over-represented in the sample as a whole.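 96-well plates, one dose, 48 hours. Percent growth reported; active if below 10.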 A number with no mark means an inactive call. Activity calls are given as the source filed them.

With `COc1cc2nc(NC3CCC3)nc(NC3CCN(C(C)C)CC3)c2cc1OC`, the growth with BT-549 breast was 72.5%; in the experiment on MDA-MB-435 melanoma, -48% (active); in the experiment on SW-620 colon, 38.7%; in the experiment with MCF7 breast, 29.5%; in the experiment with HCT-116 colon it was 48.1%; in the experiment with KM12 colon it was 62.9%.
On to `CCOC(=O)c1c(C=O)nc2ccccc2c1/C=C/c1ccc(Cl)cc1`, for which the growth is 99.6% with BT-549 breast; 101% with MDA-MB-435 melanoma; 103% with SW-620 colon; 78% in the experiment with MCF7 breast; 82.4% with HCT-116 colon; 96.1% with KM12 colon.
As for `CCn1c(-c2nonc2Nc2ccc(OC)cc2)nc2ccccc21`, the growth in the experiment with BT-549 breast was 103%; with MDA-MB-435 melanoma it was 96.8%; with SW-620 colon, 104%; with MCF7 breast, 110%; with HCT-116 colon, 97.4%; with KM12 colon, 106%.
Take `COc1ccc(C2c3ccc4ccccc4c3Oc3ncn(CCCn4ccnc4)c(=N)c32)cc1OC` (centres undefined): the growth in the experiment on BT-549 breast is 69.9%; with MDA-MB-435 melanoma, 64.5%; in the experiment on SW-620 colon, 64.4%; in the experiment on MCF7 breast, 51.8%; with HCT-116 colon, 28.8%; in the experiment on KM12 colon, 84.2%.
Regarding `COc1ccc(-c2cn3c(C(=O)Nc4ccccc4Cl)c(-c4ccccc4)c4c3n2CCCC4)cc1`, the growth was 86.4% in the experiment on BT-549 breast; 80% in the experiment on MDA-MB-435 melanoma; 82.5% in the experiment with SW-620 colon; 71.3% in the experiment on MCF7 breast; 73.2% in the experiment on HCT-116 colon; 82.8% in the experiment on KM12 colon.
Regarding `O=C(Cc1ccccc1)NC(c1ccc(Cl)cc1)c1c(O)ccc2ccccc12` (centres undefined), the growth was 50% with BT-549 breast; 6.36% (active) in the experiment on MDA-MB-435 melanoma; 17.5% in the experiment on SW-620 colon; 8.18% (active) in the experiment with MCF7 breast; 2.62% (active) in the experiment with HCT-116 colon; 15.1% in the experiment on KM12 colon.
`COC(=O)c1c2c(c(C)[n+]([O-])c1C)C(=O)C(NCc1ccc(Br)cc1)=CC2=O`: the growth in the experiment with BT-549 breast was 62.3%; with MDA-MB-435 melanoma it was -77.4% (active); in the experiment with SW-620 colon, 5.24% (active); with HCT-116 colon, 1.37% (active); in the experiment on HCC-2998 colon it was 14.4%; in the experiment on KM12 colon, 15.2%.
`NC1C(N)C(N)C1N` (centres undefined): the growth in the experiment with BT-549 breast was 107%; in the experiment with MDA-MB-435 melanoma, 122%; in the experiment with SW-620 colon, 106%; in the experiment on HCT-116 colon, 103%; in the experiment on HCC-2998 colon, 99.9%; with KM12 colon, 119%.
For the compound `CCC1=C[C@@H]2CN(C1)Cc1c([nH]c3ccccc13)[C@@](C(=O)OC)(c1cc3c(cc1OC)N(C)[C@H]1[C@@](O)(C(=O)OC)[C@H](OC(C)=O)[C@]4(CC)[C@@H]5C[C@@H]5CN5CC[C@]31[C@@H]54)C2`, the growth in the experiment on BT-549 breast is 12.8%; in the experiment on MDA-MB-435 melanoma it was -57.7% (active); in the experiment on SW-620 colon, 26.1%; with HCT-116 colon, 6.72% (active); with HCC-2998 colon it was -13.1% (active); in the experiment on KM12 colon, 5.74% (active).
As for `O=c1c2cccc(F)c2sc2c(N3CCNCC3)nc3ccccc3c12`, the growth in the experiment with BT-549 breast was 73.7%; in the experiment with MDA-MB-435 melanoma it was 2.82% (active); in the experiment with SW-620 colon, -39.8% (active); in the experiment with MCF7 breast, -20.6% (active); in the experiment on HCT-116 colon it was 7.91% (active); in the experiment with KM12 colon, 10.4%.
`O=C1NC(=S)NC(=O)C1=Cc1cn(Cc2cn(Cc3cccc4ccccc34)nn2)c2ccccc12`: the growth is 101% in the experiment with BT-549 breast; 94.8% in the experiment on MDA-MB-435 melanoma; 93.4% in the experiment with SW-620 colon; 95.4% in the experiment with MCF7 breast; 106% in the experiment on HCT-116 colon; 97.2% in the experiment with KM12 colon.
Take `CCN(CC)CCNC(=O)C(Cl)=C1C(Cl)=C(Cl)C(Cl)=C1Cl`: the growth was 33.3% in the experiment on BT-549 breast; 33.9% with MDA-MB-435 melanoma; 34.7% in the experiment on SW-620 colon; 28.7% in the experiment with MCF7 breast; 13.9% in the experiment on HCT-116 colon; 23.6% with KM12 colon.
`CCOc1ccc2c(c1)CN(Cc1ccc(Cl)cc1)CO2`: the growth was 112% in the experiment with BT-549 breast; 64.7% with MDA-MB-435 melanoma; 69.6% in the experiment on SW-620 colon; 59.4% in the experiment with MCF7 breast; 38.7% with HCT-116 colon; 57.7% in the experiment on KM12 colon.
For the compound `Cc1nc(Nc2cn[nH]c2C(=O)Nc2ccc(CN3CCN(C)CC3)cc2)c2ccsc2n1`, the growth is 88.5% in the experiment with BT-549 breast; 87.1% in the experiment on MDA-MB-435 melanoma; 114% with SW-620 colon; 52.4% with HCT-116 colon; 95.3% in the experiment with HCC-2998 colon; 27.4% in the experiment with KM12 colon.
For `O=C(Cn1cc(COc2ncnc3c2cnn3-c2ccccc2)nn1)Nc1ccccn1`, the growth is 94% with BT-549 breast; 98% with MDA-MB-435 melanoma; 102% in the experiment with SW-620 colon; 90.4% with MCF7 breast; 98.2% in the experiment on HCT-116 colon; 100% in the experiment on KM12 colon.
For `Cc1ccc2nc(NC(=O)CSC(=S)N3CCN(c4ccccc4)CC3)sc2c1`, the growth in the experiment on BT-549 breast is 102%; in the experiment on MDA-MB-435 melanoma, 111%; with SW-620 colon it was 109%; in the experiment with MCF7 breast, 95%; in the experiment on HCT-116 colon it was 95%; in the experiment on KM12 colon, 95.1%.
`CC(=O)c1ccc(Nc2nc(NCCO)nc(Nc3ccc(Cl)cc3)n2)cc1`: the growth in the experiment on BT-549 breast was 97.3%; with MDA-MB-435 melanoma, 59.4%; in the experiment with SW-620 colon, 94.5%; with HCT-116 colon, 98.4%; in the experiment with HCC-2998 colon, 105%; in the experiment on KM12 colon, 90.8%.
Turning to `O=C(NC(=S)Nc1cccc(NC(=S)NC(=O)c2ccccc2)c1)c1ccccc1`, the growth was 58.4% in the experiment on BT-549 breast; 61.4% with MDA-MB-435 melanoma; 74.6% in the experiment on SW-620 colon; 58.3% in the experiment on MCF7 breast; 67.2% in the experiment on HCT-116 colon; 68% in the experiment with KM12 colon.
For `O=C(/C=C/c1cccc(Cl)c1)OCc1ccc2cc1OCC#C/C=C\C#CCO2`, the growth in the experiment on BT-549 breast was 102%; in the experiment on MDA-MB-435 melanoma it was 106%; in the experiment with SW-620 colon, 108%; with HCT-116 colon, 89%; with HCC-2998 colon, 107%; in the experiment with KM12 colon, 104%.
